The results in this text go back to PubChem BioAssay (NCI).

About 83,000 compounds went through this panel and 20% of them were active in at least one assay; those are over-represented in the sample as a whole.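 Compound tested at a single concentration for 48 hours in 96-well plates; a percent growth value below 10 was scored as active.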 Unmarked numbers belong to inactive results. Active and inactive are the calls of the source.

Among the test systems are SR leukemia; RPMI-8226 leukemia; OVCAR-8 ovarian; OVCAR-5 ovarian; OVCAR-4 ovarian; SK-OV-3 ovarian; IGROV1 ovarian; OVCAR-3 ovarian; HS 578T breast; NCI/ADR-RES ovarian; T-47D breast; BT-549 breast; MDA-MB-435 melanoma; SW-620 colon; MCF7 breast; HCT-116 colon; HCC-2998 colon; KM12 colon.
Common to all, as to experiment: NCI-60 one-dose screen, 48 h (100 = growth as untreated, 0 = no growth, -100 = all killed)
What all share (details): 10 µM unless noted

`CC(C)c1cccc(C#N)c1`: the growth was 97.1% in the test with SR leukemia; 106% in the test on RPMI-8226 leukemia; 95.1% in the test on OVCAR-8 ovarian; 112% with OVCAR-5 ovarian; 101% in the test on OVCAR-4 ovarian; 106% in the test with SK-OV-3 ovarian. Besides, the growth with IGROV1 ovarian was 115%; with OVCAR-3 ovarian, 111%; in the test with HS 578T breast, 101%; in the test with NCI/ADR-RES ovarian it was 91%; in the test on T-47D breast, 95.7%; in the test with BT-549 breast, 102%. In addition, the growth was 101% in the test on MDA-MB-435 melanoma; 107% in the test on SW-620 colon; 95.1% with MCF7 breast; 101% in the test on HCT-116 colon; 102% in the test with HCC-2998 colon.
Regarding `O=c1c2cc(Cl)ccc2oc2ccc(OCCCCCN3CCCCCC3)cc12`, the growth was 47.5% in the test with SR leukemia; 60.3% in the test on RPMI-8226 leukemia; 82.1% with OVCAR-8 ovarian; 97.9% in the test with OVCAR-5 ovarian; 91.8% with OVCAR-4 ovarian; 78.9% with SK-OV-3 ovarian. For the same compound, the growth with IGROV1 ovarian was 90.6%; in the test with OVCAR-3 ovarian, 81.5%; in the test with HS 578T breast, 83%; with NCI/ADR-RES ovarian, 85.7%; in the test on T-47D breast, 74.4%; with BT-549 breast, 79%. Besides, the growth was 80.8% in the test on MDA-MB-435 melanoma; 84.6% in the test with SW-620 colon; 75.3% in the test on MCF7 breast; 57.8% with HCT-116 colon; 88.5% in the test with HCC-2998 colon; 84.8% in the test on KM12 colon.
As to `CNC1=C([N+](=O)[O-])C(c2ccccc2O)C(C#N)=C(c2cccs2)O1` (stereo not given), the growth was 48.6% with SR leukemia; 100% with RPMI-8226 leukemia; 94.2% with OVCAR-8 ovarian; 104% in the test with OVCAR-5 ovarian; 82.4% in the test on OVCAR-4 ovarian; 94.5% in the test on SK-OV-3 ovarian. For the same compound, the growth with IGROV1 ovarian is 90.3%; with OVCAR-3 ovarian, 92%; in the test on HS 578T breast it was 92.3%; in the test on NCI/ADR-RES ovarian it was 102%; with T-47D breast, 81.7%; in the test with BT-549 breast, 100%. For the same compound, the growth in the test on MDA-MB-435 melanoma is 97.8%; in the test with SW-620 colon it was 99.9%; in the test on MCF7 breast, 92.3%; with HCT-116 colon, 98.7%; in the test with HCC-2998 colon, 114%; in the test on KM12 colon, 99.8%.
With `CC(C)(C)[Si](C)(C)OC1[C@@H](O[Si](C)(C)C(C)(C)C)[C@@H](CNC(=O)NC(=O)NC(=O)CCl)O[C@H]1n1cnc2c(NC(=O)Nc3ccccc3)ncnc21` (stereo not given in full), the growth with SR leukemia is -10.7% (active); with RPMI-8226 leukemia it was 46.8%; with OVCAR-8 ovarian, 25.1%; with OVCAR-5 ovarian it was 74.1%; in the test on OVCAR-4 ovarian it was 58.1%; with SK-OV-3 ovarian, 97.3%. For the same compound, the growth is -51.8% (active) in the test on IGROV1 ovarian; -6.77% (active) with OVCAR-3 ovarian; 74.3% in the test with HS 578T breast; 50.4% with NCI/ADR-RES ovarian; 77% in the test on T-47D breast; 71.7% in the test with BT-549 breast. The growth with MDA-MB-435 melanoma is 76.3%; in the test with SW-620 colon, 85.4%; with MCF7 breast it was 37.8%; in the test on HCT-116 colon, 17.6%; with HCC-2998 colon it was 75.5%.
Regarding `COc1cc(C2CC(c3ccc(Cl)cc3)=NN2C(C)=O)ccc1Oc1ccnc2cc(Cl)ccc12` (stereo not given), the growth in the test with SR leukemia is 76.4%; in the test with RPMI-8226 leukemia it was 87.3%; with OVCAR-8 ovarian it was 26.8%; with OVCAR-5 ovarian it was 81.2%; in the test with OVCAR-4 ovarian, -23.8% (active); in the test on SK-OV-3 ovarian, 18.4%. For the same compound, the growth in the test on IGROV1 ovarian is 58.1%; with OVCAR-3 ovarian, 24%; in the test on HS 578T breast, 38.8%; in the test on NCI/ADR-RES ovarian, 53.2%; in the test on T-47D breast it was 53.9%; with BT-549 breast, 92%. Also, the growth in the test on MDA-MB-435 melanoma is 62%; with SW-620 colon, 66.3%; in the test with MCF7 breast, 42.5%; with HCT-116 colon, 24.5%; in the test with HCC-2998 colon, 59.4%; in the test with KM12 colon, 73.5%.
On to `O=C(/C=C/c1cn(-c2ccccc2)nc1-c1ccccc1)OCc1cn(-c2cccc([N+](=O)[O-])c2)nn1`, for which the growth in the test on SR leukemia is 87.4%; with RPMI-8226 leukemia, 80.4%; with OVCAR-8 ovarian it was 82.6%; with OVCAR-5 ovarian, 94.1%; with OVCAR-4 ovarian, 83.3%; in the test on SK-OV-3 ovarian, 83.5%. Also, the growth in the test with IGROV1 ovarian was 98.2%; with OVCAR-3 ovarian, 96.8%; with HS 578T breast, 89.9%; in the test on NCI/ADR-RES ovarian it was 95.4%; with T-47D breast it was 78.2%; in the test on BT-549 breast it was 94.7%. Moreover, the growth is 94% with MDA-MB-435 melanoma; 90.6% in the test on SW-620 colon; 86.8% with MCF7 breast; 82.3% with HCT-116 colon; 96.7% in the test with HCC-2998 colon; 98.6% in the test on KM12 colon.
Take `O=c1oc2ccccc2cc1-c1cc(-c2ccc(-c3cc(-c4cc5ccccc5oc4=O)nc(-c4cc5ccccc5oc4=O)c3)cc2)cc(-c2cc3ccccc3oc2=O)n1`: the growth was 93.7% in the test on SR leukemia; 98.2% in the test with RPMI-8226 leukemia; 103% in the test with OVCAR-8 ovarian; 119% with OVCAR-5 ovarian; 100% in the test on OVCAR-4 ovarian; 94.3% with SK-OV-3 ovarian. The growth with IGROV1 ovarian is 105%; with OVCAR-3 ovarian it was 110%; with HS 578T breast, 104%; in the test on NCI/ADR-RES ovarian, 108%; in the test with T-47D breast, 91.1%; in the test on BT-549 breast it was 106%. Further, the growth in the test on MDA-MB-435 melanoma was 114%; with SW-620 colon, 110%; with MCF7 breast it was 68.6%; in the test on HCT-116 colon, 97%; with HCC-2998 colon it was 110%; with KM12 colon, 103%.
As to `CC(C)(C)c1nn(-c2ccccc2)c2c1C(=O)CSC(c1ccc3c(c1)OCO3)N2` (stereo not given), the growth was 78.8% in the test on SR leukemia; 102% in the test on RPMI-8226 leukemia; 109% in the test with OVCAR-8 ovarian; 95.7% with OVCAR-5 ovarian; 103% in the test on OVCAR-4 ovarian; 95.4% in the test on SK-OV-3 ovarian. Besides, the growth in the test on IGROV1 ovarian was 88.5%; in the test on OVCAR-3 ovarian it was 93.2%; with HS 578T breast it was 101%; in the test with NCI/ADR-RES ovarian, 88.2%; in the test on T-47D breast, 84.4%; in the test on BT-549 breast, 112%. For the same compound, the growth with MDA-MB-435 melanoma was 99.6%; in the test with SW-620 colon, 108%; in the test with MCF7 breast it was 90.3%; in the test with HCT-116 colon, 85.6%; in the test with HCC-2998 colon it was 105%; with KM12 colon, 101%.
For `COc1cc(/C=C/c2cc(/C=C/c3ccc(O)c(OC)c3)n(C(=O)Nc3ccc(F)c(Cl)c3)n2)ccc1O`, the growth in the test with SR leukemia was 1.44% (active); in the test with RPMI-8226 leukemia, -11.3% (active); with OVCAR-8 ovarian it was -44% (active); in the test on OVCAR-5 ovarian it was 0.879% (active); in the test on OVCAR-4 ovarian it was 9.26% (active); with SK-OV-3 ovarian, -31.2% (active). For the same compound, the growth is 4.57% (active) with IGROV1 ovarian; -26.4% (active) in the test on OVCAR-3 ovarian; -12.9% (active) in the test with HS 578T breast; 12% with NCI/ADR-RES ovarian; 2.29% (active) in the test with T-47D breast; -24.2% (active) with BT-549 breast. The growth in the test with MDA-MB-435 melanoma is -25.9% (active); in the test on SW-620 colon it was 2.03% (active); with MCF7 breast, 2.06% (active); in the test with HCT-116 colon, 2.15% (active); in the test on HCC-2998 colon, 9.75% (active); in the test on KM12 colon it was 0.0776% (active).
